# In PubChem BioAssay AID463173 (ICCB-Longwood Screening Facility, Harvard Medical School, 2010):
# In all, about 52,000 compounds went through this assay and about 4,300 (8.3%) were called active. No stated cut-off is given here; in the data, active means survival mostly below about 52% (no sharp cut-off); inactive means mostly above about 56%. What follows is part of a selection rich in actives, with near analogues and random picks from the rest.
# Tested on: DeltatarO mutant
# Assay: S. aureus survival, RN4220 and DeltatarO strains – OD600, teichoic acid synthesis inhibitors, primary screen (AID 463173)
# Conditions: S. aureus RN4220 wild type/DeltatarO growth, OD600, 18 h, stronger effect = lower value, screened at 18.75 µg/mL (by protocol)
row,Structure (SMILES),survival
1,CCCC1=Nc2cc(C(=O)NCc3ccc(OC)cc3)ccc2Sc2ccc(C)cc21,70% (inactive)
2,O=C(Nc1ccc(S(=O)(=O)N2CCC(c3nc4ccccc4s3)CC2)cc1)c1ccccc1F,57% (inactive)
3,OCCNc1nc2ccccc2n1CCOc1ccccc1,68% (inactive)
4,Cc1ccc(CN2CCSc3ccc(C(=O)N4CCN(c5ccccc5)CC4)cc32)cc1,63% (inactive)
5,CCOC(=O)c1ccccc1NC(=O)N1CC(C)Oc2ccc(C)cc21 (stereo not given),50% (inactive)
6,CCC1CCCCN1CCCNC(=O)c1cc2c(Cl)nc3ccc(C)cc3c2s1 (stereo not given),67% (inactive)
7,CC(C)NC(=O)C1CCN(Cc2ccccc2Cl)CC1,92% (inactive)
8,CCOC(=O)c1cc(S(=O)(=O)N2CCN(c3cccc(C)c3C)CC2)[nH]n1,81% (inactive)
9,Cc1cc(C)cc(Oc2c(C(F)(F)F)oc3cc(OCC(=O)NC4CCCCC4)ccc3c2=O)c1,110% (inactive)
10,COc1ccc(C)cc1NC(=O)C1CCN(S(=O)(=O)c2cccc3nonc23)CC1,108% (inactive)
11,COc1ccc(OC)c(S(=O)(=O)N2CCC(c3ccncc3)CC2)c1,122% (inactive)
12,O=C(NCc1ccccc1)c1cccc(Nc2nc3ccccc3n3nnnc23)c1,71% (inactive)
13,CCN(CCCNC(=O)c1cc2c(=O)n(C)c3ccccc3c2s1)c1ccccc1,57% (inactive)
14,Cc1ccc(NC(=O)C2CCCN(S(=O)(=O)c3ccc4c(c3)oc(=O)n4C)C2)cc1Cl (stereo not given),76% (inactive)
15,O=C(Cc1ccccc1F)N1CCC(c2nc3c(nnn3Cc3cccc(Cl)c3)c(=O)[nH]2)CC1,44% (active)
16,Cc1ccc(-n2nc3ccc(NC(=O)c4oc5ccccc5c4C)cc3n2)cc1,31% (active)
17,Cc1cc(C(=O)Nc2cccc(C(F)(F)F)c2)c2c(C)nn(-c3cccc(F)c3)c2n1,17% (active)
18,COC(=O)c1ccccc1NC(=O)c1ccc2c(Cl)c3c(nc2c1)CCCC3,80% (inactive)
19,CCOC(=O)c1ccc(CN(Cc2ccccc2)S(=O)(=O)c2ccc(Cl)cc2)cc1,32% (active)
20,Cc1cc(Nc2ccc(C(C)C)cc2)nc(-n2nc(C)cc2C)n1,90% (inactive)
21,COc1ccc(-c2nsc(NC(=O)c3oc4cc(C)c(C)cc4c3C)n2)cc1,67% (inactive)
22,C=CCn1c(O)c(CN2CCOCC2)c(C)c(C#N)c1=O,89% (inactive)
23,COc1ccc(S(=O)(=O)N(C)C2CCCCC2)cc1,85% (inactive)

row,Structure (SMILES),survival
1,Cc1ccc(CN2C(=O)C(O)(CC(=O)c3ccc(C)cc3)c3ccccc32)cc1 (stereo not given),65% (inactive)
2,COc1cccc(CNC(=O)Cn2c(=O)ccc3cc(S(=O)(=O)N4CCC(C)CC4)ccc32)c1,99% (inactive)
3,CCOC(=O)COc1nc(C)c(Br)c(OC)n1,81% (inactive)
4,COC(=O)c1ccc(NCC(=O)c2ccccc2)cc1,64% (active)
5,COc1ccccc1CN1CCN(C(CC(C)C)c2nnnn2Cc2ccc(F)cc2)CC1 (stereo not given),85% (inactive)
6,O=C1CCSC2(C(=O)N(Cc3ccc(F)cc3)c3ccccc32)N1c1ccccc1 (stereo not given),78% (inactive)
7,COc1cc2ccccc2cc1C(=O)Nc1cc(-c2nc3ccccc3o2)ccc1C,111% (inactive)
8,Cc1cc(Nc2ccc(Br)cc2)nc(C)n1,51% (inactive)
9,CCOc1ccccc1OCCCn1c(-c2ccc(Cl)cc2)nc2ccccc2c1=O,42% (inactive)
10,COc1ccc(N2CCN(C(=O)c3ccc4c(c3)CCN4S(C)(=O)=O)CC2)cc1,57% (inactive)
11,CCOc1ccc(C(=O)Nc2ccc3oc(-c4ccc5ccccc5c4)nc3c2)cc1,74% (inactive)
12,CCOc1ccc(C2=NC(c3ccc(OC)cc3)=Nc3ccc(Cl)cc3N2)cc1,71% (inactive)
13,O=C(c1ccc2c(Cl)c3c(nc2c1)CCCC3)N1CCN(c2cccc(Cl)c2)CC1,65% (inactive)
14,Cc1ccc(NC(=O)N2CCN(C(=O)c3nsc4ccccc34)CC2)cc1C,-5% (active)
15,CCOc1ccc(-n2c(=O)c3c(C)c(C)sc3n(CC(=O)Nc3ccc(CC)cc3)c2=O)cc1,46% (active)
16,Cc1cc2oc(C(=O)Nc3cccc(-c4nc5ccccc5o4)c3)c(C)c2cc1Cl,80% (inactive)
17,CC1CCN(CC(=O)N2CCCc3c2c(=O)oc2ccc(OCc4ccccc4)cc32)CC1,98% (inactive)
18,Cc1ccc(-c2nnn(CC(=O)N(Cc3ccccc3)C(C(=O)NC3CCCC3)c3ccco3)n2)cc1 (stereo not given),64% (inactive)
19,CC(C)N1CC(C(=O)Nc2ccccc2)CC1=O (stereo not given),73% (inactive)
20,COc1ccc(OC)c(S(=O)(=O)N2CCC(n3c(C)nc4cccnc43)CC2)c1,73% (inactive)
21,Cc1ccc2c(c1)CC(C)N2S(=O)(=O)c1nnc(NC(=O)c2ccccc2F)s1 (stereo not given),9% (active)
22,CCN(CC)C(=O)N1c2ccccc2Sc2ccccc21,99% (inactive)
23,CCOC(=O)c1cnc2c(C)cc(C)cc2c1Nc1cccc(C(=O)O)c1,5% (active)

row,Structure (SMILES),survival
1,Cc1ccccc1NC(=O)CSCn1nnc2c(=O)[nH]c(Cc3ccc(F)cc3)nc21,55% (inactive)
2,Cc1ccc(CNC(=O)c2c(-c3ccccc3F)noc2C)o1,89% (inactive)
3,Cc1ccccc1Nc1c(-c2ccc(Br)o2)nc2ccc(Cl)cn12,37% (active)
4,COc1ccc(-c2cn3c(n2)sc2cc(C(=O)NCCCN4CCCCCC4)ccc23)cc1,64% (inactive)
5,COc1ccc(C(=O)N(Cc2cc(OC)c(OC)c(OC)c2)CC2CCCO2)cc1 (stereo not given),48% (inactive)
6,CCOc1cc(C(=O)Nc2ccc3oc(-c4ccc(F)cc4Cl)nc3c2)cc(OCC)c1OCC,64% (inactive)
7,COC(=O)c1ccccc1NC(=O)CSc1nc(=O)cc(N)n1-c1ccccc1,38% (active)
8,Cn1c(C(=O)NCCc2ccccc2)cc2cc(S(=O)(=O)N3CCCCC3)ccc21,94% (inactive)
9,CCCCOc1ccc(CNC(=O)c2ccc3c(c2)N(C)C(=O)C2CCCCN32)cc1 (stereo not given),74% (inactive)
10,CCn1c(C(=O)Nc2ccccc2C(=O)OC)cc2sc(Cl)cc21,31% (active)
11,CCOC(=O)c1ccc(NC(=O)CSc2nnc3c4ccccc4n(CC)c3n2)cc1,72% (inactive)
12,O=C(CCC(=O)N1CC2CCCN2c2ccccc21)NCc1ccccc1F (stereo not given),131% (inactive)
13,COc1ccc(C2C=C(c3ccccc3)Nc3nc(NS(=O)(=O)c4ccc(Cl)cc4)nn32)cc1 (stereo not given),3% (active)
14,CCN1CCC(N(Cc2ccc3c(c2)OCO3)C(=O)Nc2cc(Cl)ccc2C(=O)OC)CC1,126% (inactive)
15,O=C(Nc1cc(F)ccc1F)c1ccc(CN2CC(=O)N3CCCCC3C2=O)cc1 (stereo not given),92% (inactive)
16,COC(=O)c1ccc(Cn2c(SCc3ccccc3)nc3ccncc32)cc1,45% (active)
17,CCN(CCCNC(=O)c1cc2cc3cc(OC)ccc3nc2s1)c1cccc(C)c1,46% (active)
18,COc1ccccc1N1CCN(Cc2cc(COC(C)C)c3cccnc3c2O)CC1,84% (inactive)
19,O=C1OC(Nc2ccccn2)c2ccccc21 (stereo not given),42% (inactive)
20,CCc1ccc(NS(=O)(=O)c2ccc3[nH]cc(C(=O)NCCc4ccccc4)c(=O)c3c2)cc1,87% (inactive)
21,CCOC(=O)c1ccc(N2C(=O)c3n[nH]c(-c4cccs4)c3C2c2cccc(OC)c2)cc1 (stereo not given),97% (inactive)
22,CCCCCOc1ccc(Cn2c(=O)oc3ccccc32)cc1,124% (inactive)
23,COc1cccc2c(=O)cc(C)[nH]c12,88% (inactive)

row,Structure (SMILES),survival
1,Cn1cnc(S(=O)(=O)N2CCC(C(=O)N3CCN(c4cccc(C(F)(F)F)c4)CC3)CC2)c1,106% (inactive)
2,CCOc1ccc(CCNC(=O)c2nnc(Cc3ccc(Cl)cc3Cl)o2)cc1OCC,83% (inactive)
3,CCn1c(C(=O)NCc2ccc(C)cc2)cc2sc(Cl)cc21,92% (inactive)
4,Cc1cc(C)cc(OCCSc2nc(-c3ccc(C(C)(C)C)cc3)nc3cc(=O)[nH]n23)c1,83% (inactive)
5,Cc1nc2c(C(=O)N(C)Cc3ccccc3)c[nH]n2c(=O)c1Cc1ccc(Cl)cc1,88% (inactive)
6,Cc1ccc(-n2nc(C(=O)N3CCN(c4cc(Cl)ccc4C)CC3)c(=O)n(C)c2=O)cc1,116% (inactive)
7,CCCCN(C)CC(O)Cn1cc(/C=C/C(=O)c2ccc(OC)c(OC)c2)c2ccccc21 (stereo not given),67% (inactive)
8,Cc1cc(C)c(NC(=O)CN2C(=O)c3cccnc3Sc3ccccc32)c(C)c1,83% (inactive)
9,O=C1c2[nH]nc(-c3ccc(Br)cc3)c2C(c2cccc(O)c2)N1c1ccc(Cl)cc1 (stereo not given),-10% (active)
10,COc1cccc(N2CCN(c3ncnc4onc(-c5ccc(F)cc5)c34)CC2)c1,83% (inactive)
11,CCN(CC)CCOC(=O)c1ccc(NC(=O)CCn2c(=O)oc3ccccc32)cc1,45% (active)
12,CCNc1nc(Cl)nc(NC2CCCCC2)n1,90% (inactive)
13,CCOC(=O)c1cnc2c(OC)cccc2c1Nc1cccc(O)c1,61% (inactive)
14,CCOC(=O)c1cc(-c2ccc(C)cc2)n(CCC(=O)Nc2ccc(OC)c(OC)c2)c1C,52% (active)
15,CCN1CCN(c2oc(-c3ccc(COc4ccccc4C)o3)nc2C#N)CC1,82% (inactive)
16,Cc1ccc(S(=O)(=O)c2cn(CC(=O)Nc3ccc(C)c(Cl)c3)c3ccc(C)cc3c2=O)cc1,96% (inactive)
17,COc1cc(C(=O)N2CCC(c3nc4ccccc4o3)CC2)cc(OC)c1OC,91% (inactive)
18,Cc1nc(S(=O)(=O)N2CCN(c3ccccc3F)CC2)cn1C,117% (inactive)
19,Cc1cc(Nc2ccc(C)c(Cl)c2)n2nc(Cc3ccccc3)nc2n1,31% (active)
20,COc1ccc(S(=O)(=O)NNC(N)=S)cc1,100% (inactive)
21,COc1ccccc1N1CCN(C(=O)CCS(=O)(=O)c2cc(Br)cc3c2N(C(=O)C2CC2)CC3)CC1,83% (inactive)
